Results filed as inconclusive are left out. For some of these results: Measured potencies and affinities stand elsewhere. The source made the active and inactive calls. Numbered stars: 1 amine (or outer) side, 2 acyl side, 3 side chain; on linkers, the order of the positions; unused ones are H or OH. Bridge positions count the residues as written; N and C are the ends. Square brackets hold non-standard residues; d marks the D form. Peptide text beside a SMILES is read from it. I, II: the chains in the order shown. Actinocin(9to1) = Cc1c2oc3c(C)ccc(C(=O)[*:1])c3nc-2c(C(=O)[*:2])c(N)c1=O; NMeV = CN[C@H](C(=O)O)C(C)C; Sar = CNCC(=O)O
Tests used:
[1] = Ebola virus entry assay, green fluorescence channel
[2] = Ebola virus entry assay, blue channel fluorescence
[3] = Ebola virus entry assay, green fluorescence channel; remark: listed apart in the source
[4] = Ebola virus entry assay, ratio channel readout
[5] = Ebola virus entry assay, blue channel fluorescence; remark: listed apart in the source
[6] = Ebola virus entry assay, green channel fluorescence
[7] = qHTS Assay for Identifying Gametocytocidal Compounds (AID 743244; active means well fitted curve in the direction sought with a large enough effect;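 further: on the % scale 0 is the no-effect control and ±100 the full control effect; actives lower the fluorescent signal which means gametocytes are killed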); conditions: P. falciparum 3D7 stage III-V gametocytes, alamarBlue, 72 h; max response: stronger effect = lower value
How it was run: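 Stage III–V gametocytes of P. falciparum 3D7 were seeded at 20,000 cells/well onto pre-dispensed compounds. After 72 h, 37 °C, 5% CO2, alamarBlue was added for another 24 h.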

[8] = Ebola virus entry assay, ratio channel
[9] = qHTS profiling of the MIPE4 collection as inhibitors of Plasmodium falciparum (3D7) proliferation (AID 743344);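 further: scaled between DMSO vehicle wells and 0.29 µM artemisinin as full inhibition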; conditions: P. falciparum 3D7 in erythrocytes, SYBR Green DNA fluorescence, 72 h; at 28.5 µM (top of the series) unless noted
How it was run: (§1)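 Parasite DNA was quantified by SYBR Green I fluorescence (ex 485, em 535 nm) after overnight lysis in saponin/Triton buffer at room temperature. Cultures at 0.3% parasitemia and 2.5% hematocrit were first exposed to compound for 72 h at 37 C; signals were normalised to artemisinin (0.29 uM) and vehicle wells.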

[10] = qHTS profiling of the MIPE4 collection as inhibitors of Plasmodium falciparum (DD2) proliferation (AID 743345); conditions: P. falciparum Dd2 in erythrocytes, SYBR Green DNA, 72 h; at 28.5 µM (top of the series) unless noted
How it was run: as §1

[11] = qHTS profiling of the MIPE4 collection as inhibitors of Plasmodium falciparum (DD2) proliferation (Rep 2) (AID 743346); conditions: P. falciparum Dd2 in erythrocytes, SYBR Green DNA, 72 h; at 28.5 µM (top of the series) unless noted
How it was run: as §1

[12] = qHTS profiling of the MIPE4 collection as inhibitors of Plasmodium falciparum (HB3) proliferation (AID 743347);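 further: plate controls were DMSO vehicle wells for no effect and artemisinin wells for full effect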; conditions: P. falciparum HB3 in erythrocytes, SYBR Green DNA, 72 h; at 28.5 µM (top of the series) unless noted
How it was run: as §1
Wherever efficacy is given: 0% is about no effect.

CCCCC1=NC2(CCCC2)C(=O)N1Cc1ccc(-c2ccccc2-c2nn[nH]n2)cc1
inactive: efficacy [1] 32.1% | outcome [2] | outcome [3] | outcome [4] | outcome [5] | outcome [6]

N[C@@H]1C[C@H]1c1ccccc1
inactive: max response [7] 21.9% | efficacy [1] -26.4% | outcome [2] | outcome [3] | outcome [4] | outcome [8] | outcome [6]

CN(C)[C@@H]1C(=O)C(C(N)=O)=C(O)[C@@]2(O)C(=O)C3=C(O)c4c(O)cccc4[C@@](C)(O)[C@H]3C[C@@H]12
39.9%: parasite growth remaining, % of DMSO control (lower = more inhibition) [10]
28.7%: parasite growth, % of DMSO control [9]
30.2%: parasite growth, % of control (lower = inhibition) [11]
32.8%: growth, % of control [12]
inactive: max response [7] 8.32% | efficacy [1] 106% | outcome [2] | outcome [3] | outcome [4] | outcome [8]

C[C@@H](c1ncncc1F)C(O)(Cn1cncn1)c1ccc(F)cc1F (some centres undefined)
inactive: efficacy [1] -14.3% | outcome [2] | outcome [3] | outcome [4] | outcome [5] | outcome [6]

O=P1(NCCCl)OCCCN1CCCl (centres undefined)
97.2%: parasite growth remaining, % of DMSO control (lower = more inhibition) [10]
107%: growth, % of control [12]
62.8%: parasite growth, % of DMSO control [9]
inactive: max response [7] 4.6% | efficacy [1] 14.4% | outcome [2] | outcome [3] | outcome [4] | outcome [5] | outcome [6]

C[C@]12CC[C@@H]3c4ccc(O)cc4C[C@@H](CCCCCCCCCS(=O)CCCC(F)(F)C(F)(F)F)[C@H]3[C@@H]1CC[C@@H]2O (some centres undefined)
inactive: efficacy [1] 40.4% | outcome [2] | outcome [3] | outcome [4] | outcome [8]

CN1CCN(C(=O)O[C@H]2c3nccnc3C(=O)N2c2ccc(Cl)cn2)CC1
95.4%: parasite growth, % of DMSO control [9]
97.2%: growth, % of control [12]
98.2%: parasite growth remaining, % of DMSO control (lower = more inhibition) [10]
inactive: max response [7] -4.73% | efficacy [1] 27.7% | outcome [2] | outcome [3] | outcome [4] | outcome [5] | outcome [6]

CC(C)n1c(/C=C/[C@@H](O)C[C@@H](O)CC(=O)O)c(-c2ccc(F)cc2)c2ccccc21
inactive: efficacy [1] 14.5% | outcome [2] | outcome [3] | outcome [4] | outcome [5] | outcome [6]

CN(C)C(=N)N=C(N)N
inactive: efficacy [1] -14% | outcome [2] | outcome [3] | outcome [4] | outcome [8] | outcome [6]

Cc1ccnc2c1NC(=O)c1cccnc1N2C1CC1
358%: parasite growth, % of DMSO control [9]
inactive: efficacy [1] 25.7% | outcome [2] | outcome [3] | outcome [4] | outcome [5] | outcome [6]
112%: parasite growth remaining, % of DMSO control (lower = more inhibition) [10]
600%: growth, % of control [12]

CN1C(CCl)Nc2cc(Cl)c(S(N)(=O)=O)cc2S1(=O)=O (centres undefined)
inactive: efficacy [1] -11.6% | outcome [2] | outcome [3] | outcome [4] | outcome [8] | outcome [6]

Cc1cccc(C)c1OCC(C)N (centres undefined)
inactive: efficacy [1] -20.8% | outcome [2] | outcome [3] | outcome [4] | outcome [8] | outcome [6]

Cc1c(OCC(F)(F)F)ccnc1CS(=O)c1nc2ccccc2[nH]1 (centres undefined)
42.1%: parasite growth, % of control (lower = inhibition) [11]
50.8%: growth, % of control [12]
inactive: max response [7] 1.82% | efficacy [1] 18.5% | outcome [2] | outcome [3] | outcome [4] | outcome [5] | outcome [6]
83.1%: parasite growth remaining, % of DMSO control (lower = more inhibition) [10]
56.6%: parasite growth, % of DMSO control [9]

CC(C)c1c(C(=O)Nc2ccccc2)c(-c2ccccc2)c(-c2ccc(F)cc2)n1CC[C@@H](O)C[C@@H](O)CC(=O)O
inactive: efficacy [1] 32.2% | outcome [2] | outcome [3] | outcome [4] | outcome [8] | outcome [6]

CC(C)(C#N)c1cc(Cn2cncn2)cc(C(C)(C)C#N)c1
inactive: efficacy [1] 15% | outcome [2] | outcome [3] | outcome [4] | outcome [8] | outcome [6]

CCCCc1ncc(/C=C(\Cc2cccs2)C(=O)O)n1Cc1ccc(C(=O)O)cc1
inactive: efficacy [1] -11.8% | outcome [2] | outcome [3] | outcome [4] | outcome [8] | outcome [6]

CN(N=O)C(=O)N[C@@H]1[C@@H](O)[C@H](O)[C@@H](CO)O[C@@H]1O
inactive: efficacy [1] -17.3% | outcome [2] | outcome [3] | outcome [4] | outcome [8] | outcome [6]

CC(=O)O[C@]1(C(C)=O)CC[C@H]2[C@@H]3C=C(Cl)C4=CC(=O)[C@@H]5C[C@@H]5[C@]4(C)[C@H]3CC[C@@]21C
active: AC50 [8] 3.55 µM
inactive: efficacy [1] 67.4% | outcome [2] | outcome [3] | outcome [4]

Cc1ccccc1N1C(=O)c2cc(S(N)(=O)=O)c(Cl)cc2NC1C (centres undefined)
inactive: efficacy [1] 25.2% | outcome [2] | outcome [3] | outcome [4] | outcome [8] | outcome [6]

Cc1c2oc3c(C)ccc(C(=O)N[C@@H]4C(=O)N[C@H](C(C)C)C(=O)N5CCC[C@H]5C(=O)N(C)CC(=O)N(C)[C@@H](C(C)C)C(=O)O[C@@H]4C)c3nc-2c(C(=O)N[C@@H]2C(=O)N[C@H](C(C)C)C(=O)N3CCC[C@H]3C(=O)N(C)CC(=O)N(C)[C@@H](C(C)C)C(=O)O[C@@H]2C)c(N)c1=O (I: T[dV]P[Sar][NMeV] / II: T[dV]P[Sar][NMeV]; ester I:1-I:C, II:1-II:C; linker I:N-II:N via Actinocin(9to1))
inactive: efficacy [1] 27.3% | outcome [2] | outcome [3] | outcome [4] | outcome [8] | outcome [6]

From PubChem BioAssay (NCATS)
